From PubChem BioAssay (Tox21)
Inconclusive results are not listed. Activity calls are given as the source filed them. Unless noted, calls follow the shape of the full dose curve.

Assays:
[1] = Nuclear factor erythroid 2-related factor 2/antioxidant responsive element (Nrf2/ARE) small molecule agonists: qHTS cell viability counter screen in human keratinocytes (AID 1919968; active = well fitted curve in the direction sought with a large enough effect in the repeat runs; an effect the other way counts as inactive or inconclusive; also: nearly all actives have a fitted effect of over 55% in size)
Procedure, shortened: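 Seed 1,500 KeratinoSens cells per well, then incubate 5 h at 37 C/5% CO2. Add compounds in DMSO and incubate 23 h. Add CellTiter-Fluor, wait 1 h and read fluorescence.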

[2] = Nuclear factor erythroid 2-related factor 2/antioxidant responsive element (Nrf2/ARE) small molecule agonists: luciferase reporter gene qHTS assay in human keratinocytes (AID 1919969); also: nearly all actives have a fitted effect of over 35% in size
[3] = biological target: Gonadotropin-releasing hormone receptor (Homo sapiens) (UniProt P30968); experiment: Human gonadotropin-releasing hormone receptor (GnRHR) small molecule agonists, calcium flux assay in GnRHR-HEK293 cells (AID 1920063); also: nearly all actives have a fitted effect of over 35% in size
Chain of Gonadotropin-releasing hormone receptor (Homo sapiens) (P30968 whole entry, looked up): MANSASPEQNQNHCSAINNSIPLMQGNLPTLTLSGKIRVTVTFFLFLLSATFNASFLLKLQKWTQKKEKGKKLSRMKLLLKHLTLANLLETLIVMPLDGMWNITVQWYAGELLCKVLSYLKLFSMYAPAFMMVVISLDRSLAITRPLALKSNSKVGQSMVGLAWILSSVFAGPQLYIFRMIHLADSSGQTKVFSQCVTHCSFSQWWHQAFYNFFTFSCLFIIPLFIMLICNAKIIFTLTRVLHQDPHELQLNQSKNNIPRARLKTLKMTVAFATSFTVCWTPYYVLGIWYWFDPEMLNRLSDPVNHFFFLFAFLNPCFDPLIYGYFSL
Procedure, shortened: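 Cells: HEK293 stably expressing human GnRHR. Steps: overnight (18 h) culture, 1 h calcium dye loading at 37 C, compound addition, kinetic fluorescence read at 480/540 nm. Each compound tested at 15 concentrations in triplicate.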

[4] = biological target: KiSS-1 receptor (Homo sapiens) (UniProt Q969F8); experiment: Human kisspeptin (KISS1R) small molecule agonists, calcium flux assay in KISS1R-HEK293 cells (AID 1920064; active = well fitted curve in the direction sought with a large enough effect in the repeat runs; an effect the other way counts as inactive or inconclusive)
Chain of KiSS-1 receptor (Homo sapiens) (Q969F8 whole entry, looked up): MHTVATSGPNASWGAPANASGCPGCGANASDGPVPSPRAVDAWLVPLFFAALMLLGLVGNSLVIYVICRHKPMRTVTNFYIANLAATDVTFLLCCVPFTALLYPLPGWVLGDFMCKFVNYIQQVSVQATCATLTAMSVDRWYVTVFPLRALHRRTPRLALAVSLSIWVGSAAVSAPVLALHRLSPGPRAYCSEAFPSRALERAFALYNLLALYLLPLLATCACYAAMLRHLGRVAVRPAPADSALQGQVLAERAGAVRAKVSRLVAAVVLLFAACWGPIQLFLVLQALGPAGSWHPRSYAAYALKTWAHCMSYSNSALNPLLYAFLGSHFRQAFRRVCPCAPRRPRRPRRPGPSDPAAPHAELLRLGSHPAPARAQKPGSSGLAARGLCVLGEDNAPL
Procedure, shortened: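 Cells plated and incubated 18 h; dye added, 1 h at 37 C; compounds in DMSO pinned in; signal read at 480/540 nm every second for 3 min. Each compound tested at 15 concentrations in triplicate.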

[5] = G protein-coupled receptor (GPCR) small molecule agonists, calcium flux assay: HEK293 wild type cell line counter screen (AID 1920065)
Procedure, shortened: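 Counter-screen of the Tox21 10K library for non-specific calcium release: dye-loaded cells received compounds in DMSO and were monitored by kinetic fluorescence (480/540 nm, 3 min). Fifteen concentrations, run in triplicate.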

[6] = p53 small molecule agonists, cell-based qHTS assay with human liver microsomes (AID 1963577);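 also: p53 response element beta-lactamase reporter cells with liver microsomes plus NADPH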
Procedure, shortened: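 With metabolic activation: human liver microsomes (0.5 mg/mL final) plus NADPH (0.5 mg/mL final) added alongside compounds to p53RE-bla cells; 16 h 37 C exposure; beta-lactamase read by LiveBLAzer fluorescence.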

[7] = p53 small molecule agonists, cell-based qHTS assay with rat liver microsomes (AID 1963578)
Procedure, shortened: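 Metabolic activation by rat liver microsomes and NADPH, each 0.5 mg/mL final, added right after compounds to p53RE-bla reporter cells (4,000/well, plated 5 h earlier). 16 h at 37 C, then LiveBLAzer substrate for 2 h at room temperature in the dark; fluorescence read-out.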

[8] = p53 small molecule agonists, cell-based qHTS assay with human liver microsomes: qHTS cell viability counter screen (AID 1963579); also: nearly all actives have a fitted effect of over 45% in size
Procedure, shortened: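 Metabolic activation used human liver microsomes and NADPH, both 0.5 mg/mL final, over 16 hours at 37 C on p53RE-bla cells (4,000/well). Cytotoxicity measured by CellTiter-Glo luminescence, 30 min at room temperature.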

[9] = p53 small molecule agonists, cell-based qHTS assay with rat liver microsomes: qHTS cell viability counter screen (AID 1963580); also: nearly all actives have a fitted effect of over 45% in size
Procedure, shortened: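 In HCT-116 cells carrying a p53 response element-bla reporter, compounds were metabolically activated in situ by rat liver microsomes with NADPH over 16 h. Cell ATP content then served as the cytotoxicity measure.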

[10] = p53 small molecule agonists, cell-based qHTS assay: qHTS cell viability counter screen (AID 1963581); also: nearly all actives have a fitted effect of over 45% in size
Procedure, shortened: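 Cells: HCT-116 with p53 response element-driven beta-lactamase. Treatment: 16 h, 37 C, compounds in DMSO. Read: CellTiter-Glo luminescence after 30 min RT.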

[11] = p53 small molecule agonists, cell-based qHTS assay (AID 1963582; active = well fitted activation curve with a large enough effect in the signal ratio in the repeat runs, not every such curve was filed as active; the % refers to the signal ratio)
Procedure, shortened: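 Quantitative HTS in p53RE-bla cells: after a 5 h settling period, compounds delivered in DMSO were left on cells for 16 h at 37 C, and reporter induction was measured as fluorescence following 2 h substrate loading.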

[12] = biological target: 5-hydroxytryptamine receptor 2A (Homo sapiens) (UniProt P28223); experiment: 5-hydroxytryptamine receptor 2A (HTR2A) small molecule antagonists, cell-based qHTS assay (AID 1963586); also: nearly all actives have a fitted effect of over 45% in size
Chain of 5-hydroxytryptamine receptor 2A (Homo sapiens) (P28223 whole entry, looked up): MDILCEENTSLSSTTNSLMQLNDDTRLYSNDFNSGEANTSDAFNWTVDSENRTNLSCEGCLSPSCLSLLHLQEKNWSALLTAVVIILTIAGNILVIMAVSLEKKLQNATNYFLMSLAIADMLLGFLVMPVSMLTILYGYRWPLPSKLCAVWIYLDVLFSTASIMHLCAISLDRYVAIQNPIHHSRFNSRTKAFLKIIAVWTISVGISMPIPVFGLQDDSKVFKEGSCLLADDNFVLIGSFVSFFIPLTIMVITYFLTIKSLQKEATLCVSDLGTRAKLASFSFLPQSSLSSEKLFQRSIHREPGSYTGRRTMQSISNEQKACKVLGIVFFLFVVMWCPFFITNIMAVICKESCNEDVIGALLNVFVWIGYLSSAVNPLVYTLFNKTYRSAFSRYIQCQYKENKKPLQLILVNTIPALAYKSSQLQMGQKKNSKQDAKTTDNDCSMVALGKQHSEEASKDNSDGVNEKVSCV
Procedure, shortened: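 Antagonist-mode intracellular calcium assay: DOI (4 nM) added after 5 min compound pre-incubation at room temperature to dye-loaded HTR2A-CHO cells. Fluorescence followed for 3 min, sampled every second.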

[13] = biological target: 5-hydroxytryptamine receptor 2A (Homo sapiens) (UniProt P28223); experiment: 5-hydroxytryptamine receptor 2A (HTR2A) small molecule agonists, cell-based qHTS assay (AID 1963587); also: nearly all actives have a fitted effect of over 30% in size
Procedure, shortened: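 HTR2A-CHO cells, plated 18 h at 37 C/5% CO2, dye-loaded 1 h at 37 C; compounds in DMSO added by pin tool (agonist mode). Intracellular calcium flux read as kinetic fluorescence on FDSS over 2 min at 1 s intervals.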

[14] = biological target: Muscarinic acetylcholine receptor M1 (Homo sapiens) (UniProt P11229); experiment: Cholinergic receptor muscarinic 1 (CHRM1) small molecule antagonists, cell-based qHTS assay (AID 1963588); also: nearly all actives have a fitted effect of over 40% in size
Chain of Muscarinic acetylcholine receptor M1 (Homo sapiens) (P11229 whole entry, looked up): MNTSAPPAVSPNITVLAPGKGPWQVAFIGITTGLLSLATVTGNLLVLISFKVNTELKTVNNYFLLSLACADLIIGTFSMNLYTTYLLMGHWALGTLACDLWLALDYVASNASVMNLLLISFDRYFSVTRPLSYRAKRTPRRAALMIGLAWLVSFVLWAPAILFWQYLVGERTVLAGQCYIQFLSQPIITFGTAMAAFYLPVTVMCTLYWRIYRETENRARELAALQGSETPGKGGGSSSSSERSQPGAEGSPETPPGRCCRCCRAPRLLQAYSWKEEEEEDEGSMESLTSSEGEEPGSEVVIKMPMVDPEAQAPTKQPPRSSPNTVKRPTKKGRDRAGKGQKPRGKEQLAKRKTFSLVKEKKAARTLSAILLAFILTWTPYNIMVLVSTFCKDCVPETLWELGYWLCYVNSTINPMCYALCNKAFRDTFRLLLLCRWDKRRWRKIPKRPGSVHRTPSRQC
Procedure, shortened: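 CHRM1-CHO calcium-flux assay, antagonist mode. Cells were seeded 18 h, dye-loaded 1 h at 37 C and given compound for 5 min at RT, then acetylcholine was added at 50nM. FDSS fluorescence was read 3 min; 15 concentrations, three runs.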

[15] = biological target: Muscarinic acetylcholine receptor M1 (Homo sapiens) (UniProt P11229); experiment: Cholinergic receptor muscarinic 1 (CHRM1) small molecule agonists, cell-based qHTS assay (AID 1963589); also: nearly all actives have a fitted effect of over 35% in size
Procedure, shortened: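 Agonist-mode qHTS in CHO cells stably carrying human muscarinic M1. Intracellular calcium is tracked by fluorescence every second after compound transfer; each compound runs at 15 concentrations in three independent runs.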

[16] = cAMP Responsive Elements (CRE) small molecule agonists, cell-based qHTS assay (AID 1963590)
Procedure, shortened: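 Agonist mode qHTS in CRE-bla HEK 293T cells: compounds dosed from DMSO for 3 h at 37 C/5% CO2, followed by LiveBLAzer B/G FRET substrate for 2 h at room temperature.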

[17] = cAMP Responsive Elements (CRE) small molecule antagonists, cell-based qHTS assay (AID 1963591; active = well fitted inhibition curve with a large enough effect in the signal ratio in the repeat runs, not every such curve was filed as active; the % refers to the signal ratio)
Procedure, shortened: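 Antagonist mode: test compounds are co-incubated with the adenylyl cyclase activator NKH477 (0.25 uM final) on CRE-bla HEK293T cells for 3 h at 37 °C, followed by LiveBLAzer substrate loading.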

[18] = biological target: Beta-2 adrenergic receptor (Homo sapiens) (UniProt P07550); experiment: Adrenergic beta2 receptor (ADRB2) small molecule antagonists, cell-based qHTS assay (AID 1963592); also: series mostly up to about 92 µM; nearly all actives have a fitted effect of over 50% in size
Chain of Beta-2 adrenergic receptor (Homo sapiens) (P07550 whole entry, looked up): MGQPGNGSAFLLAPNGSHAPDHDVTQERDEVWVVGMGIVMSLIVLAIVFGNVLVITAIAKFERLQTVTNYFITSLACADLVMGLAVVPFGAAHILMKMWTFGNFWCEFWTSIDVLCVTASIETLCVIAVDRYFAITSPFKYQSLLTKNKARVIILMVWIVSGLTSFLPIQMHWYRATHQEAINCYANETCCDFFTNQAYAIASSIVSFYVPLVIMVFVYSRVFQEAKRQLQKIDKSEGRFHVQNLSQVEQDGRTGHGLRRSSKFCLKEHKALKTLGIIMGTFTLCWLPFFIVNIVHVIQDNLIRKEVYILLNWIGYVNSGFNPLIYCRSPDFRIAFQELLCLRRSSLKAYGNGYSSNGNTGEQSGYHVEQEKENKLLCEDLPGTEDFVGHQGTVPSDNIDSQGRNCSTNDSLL
Procedure, shortened: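 Cells (CHO, stable ADRB2 overexpression) incubated 18-20hr at 37C; compounds added from DMSO; agonist mix (1nM isoproterenol, 100uM IBMX, 25uM Ro-20-1724) added; 0.5hr RT; d2-cAMP and anti-cAMP-cryptate added; 1hr RT; 665/615 nm read.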

[19] = biological target: D(2) dopamine receptor (Homo sapiens) (UniProt P14416); experiment: Dopamine D2 receptor (DRD2) small molecule agonists, cell-based qHTS assay (AID 1963594); also: nearly all actives have a fitted effect of over 35% in size
Chain of D(2) dopamine receptor (Homo sapiens) (P14416 whole entry, looked up): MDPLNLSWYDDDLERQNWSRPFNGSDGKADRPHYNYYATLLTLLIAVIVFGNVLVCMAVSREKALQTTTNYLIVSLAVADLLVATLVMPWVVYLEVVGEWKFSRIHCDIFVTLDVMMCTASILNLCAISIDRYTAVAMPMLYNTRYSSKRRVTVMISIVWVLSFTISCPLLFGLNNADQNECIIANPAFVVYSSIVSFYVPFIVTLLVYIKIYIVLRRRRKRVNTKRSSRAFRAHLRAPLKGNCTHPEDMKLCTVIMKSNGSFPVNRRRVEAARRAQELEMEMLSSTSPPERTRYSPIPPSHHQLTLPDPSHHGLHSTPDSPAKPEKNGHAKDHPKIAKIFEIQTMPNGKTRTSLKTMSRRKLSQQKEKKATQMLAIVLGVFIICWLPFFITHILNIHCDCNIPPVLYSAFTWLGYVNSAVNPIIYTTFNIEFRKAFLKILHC
Procedure, shortened: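 HEK293 cells stably expressing DRD2 were cultured 24 h at 37 C, then given Ro20-1724 (0.1 mM final) and compounds for 10 min at room temperature. NKH477 (200nM) was then added for 30 min. cAMP was read by HTRF.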

[20] = biological target: D(2) dopamine receptor (Homo sapiens) (UniProt P14416); experiment: Dopamine D2 receptor (DRD2) small molecule antagonists, cell-based qHTS assay (AID 1963595; active = well fitted inhibition curve with a large enough effect in the signal ratio in the repeat runs, with a control signal flat; the % refers to the signal ratio)
Procedure, shortened: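 DRD2-HEK293; 0.1 mM Ro20-1724; cpd 10 min RT; NKH477 200 nM + quinpirole 12 nM, 30 min RT; HTRF cAMP (cAMP-d2/anti-cAMP cryptate), 665/620 nm ratio after 1 h.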

Measured: Potency

CCCCCCCC(=O)OCC(COC(=O)CCCCCCC)OC(=O)CCCCCCC
inactive: all assays above

Cc1cccc2ccccc12
inactive: all assays above

CCCC(C)=O
inactive: all assays above

CCCCCCOCCO
inactive: all assays above

NC(=O)/N=N/C(N)=O
inactive: all assays above

COc1ccc([N+](=O)[O-])cc1N
inactive: all assays above

CCC(O)OCCCOC (centres undefined)
not listed: [19]
inactive: all other assays above
